Screen size: about 48,000 compounds; about 13,000 (27%) showed an effect of 50% or more. Some of the results follow.
tested on: Wolbachia pipientis; test: Anti-Wolbachia Cell-Based Screen; assay type: functional; set-up: scale not given: in the data most compounds retested in dose-response had high values; settings: 5 µM

Row | Compound | Percent Effect [%]
1 | Cc1noc(CCCC(=O)Nc2cc(C(F)(F)F)c[nH]c2=O)n1 | 11.68
2 | COCCN(Cc1cccc(C#N)c1)Cc1nnsc1Cl | 9.531
3 | NC1CCN(C(=O)c2cnc(Cc3c(Cl)cccc3Cl)nc2O)C1 (stereo not given) | -9.17
4 | CCn1nc(C(=O)N2CCCC2c2noc(C3CC3)n2)ccc1=O (stereo not given) | -10.37
5 | CC(C)Cc1cc(C(=O)NC(C)C)[nH]n1 | 116
6 | O=S(=O)(c1cccnc1)N1C[C@@H]2CC[C@H](C1)N(Cc1ccccc1)C2 | -31.29
7 | CCn1ncc2c1C(COCC1CC1)N(C(=O)c1ccncn1)CC2.O=C(O)C(F)(F)F (stereo not given) | -5.083
8 | COc1ccc2c(c1)nc1n2[C@@H](CNCc2cnn(C)c2)COC1 | 1.636
9 | CCCC(=O)N(CC)C(c1cccnc1)c1ccc2c(c1)CCO2 (stereo not given) | -14.24
10 | CC(=O)NCC(=O)N1CCc2c(CNc3ncccn3)cncc2C1.Cl | -3.566
11 | Cc1cnn(CCNCc2ccc(OCC(N)=O)cc2)c1 | -9.498
12 | CC(=O)N1CCC(Cc2cnc(-c3c(C)nn(C)c3C)cn2)CC1 | 190.1
13 | O=C(c1ccncc1)N1CCCC1C1CCN(Cc2ccccc2)CC1 (stereo not given) | -37.72
14 | COCC(O)CN1CC(C)(C)CN(C(=O)CCc2ccccc2)CC1=O (stereo not given) | 110.7
15 | O=C(C1CCCC1)N1CCC(c2n[nH]c3nccnc23)CC1 | 136.1
16 | CC(C)(C)C(=O)N1C[C@H](c2ccsc2)[C@H]2CN(Cc3cccs3)CC[C@H]21.Cl | 6.375
17 | Cc1ccc(C(=O)Nc2ccn(CCC(N)=O)n2)cc1 | 10.52
18 | CC(=O)Nc1cccc(C(=O)N(C)C(C)Cc2cc(C)ccn2)c1 (stereo not given) | 4.881
19 | COC(=O)c1cccn1C1CCN(Cc2cccc(C(N)=O)c2)CC1 | 132.6
20 | CC(C)c1n[nH]c(C2CN(Cc3ccno3)CCO2)n1 (stereo not given) | 2.718
21 | CC(C)CN1CCN(C(=O)c2cccnc2-n2cncn2)CC1 | -9.606
22 | CCc1ccc(O)c(C(=O)NC2CCN(C(=O)OC)CC2)c1 | 2.941
23 | CC(C)(C)NC(=O)[C@@H]1Cc2ccccc2CN1Cc1cccs1 | 16.75
24 | CCC(CO)N(Cc1ccccc1C)Cc1ccccc1C(=O)O (stereo not given) | -4.887
25 | Cc1nc(C)n(CC2CN(Cc3cccnc3)CCO2)n1 (stereo not given) | 5.869

Row | Compound | Percent Effect [%]
26 | Cc1oc(-c2ccccc2)nc1CC(=O)NC1=NCCS1 | -12.38
27 | O=C(Cc1ccc2c(c1)CCCC2)N[C@@H]1CC[C@@H](n2ccnc2)[C@@H]1O | 128.7
28 | CS(=O)(=O)N1C[C@@H]2CC[C@H](C1)N(C(=O)CCc1ccsc1)C2 | 10.69
29 | COc1ccc(-n2c(CCC(=O)O)nc3ccccc32)cc1CO | -17.89
30 | CN1CCCN(C(=O)NCCNc2cnccn2)CC1 | 104.7
31 | Cc1cnn(C2CCCN(C(=O)c3ccc(-n4cccn4)nc3)C2)c1 (stereo not given) | 95.03
32 | CCc1nc(CN(C)C2CCN(CCNS(=O)(=O)CC)C2)no1 (stereo not given) | 8.032
33 | CCOC(=O)c1nc(CN2CCC(NC(=O)C(C)C)CC2)cs1 | -9.152
34 | CSCCNC(=O)c1cc(Br)cn1C(C)C | -6.324
35 | CC(=O)N1CCO[C@@H]2CN(C(=O)NCc3ccccc3)CC[C@@H]2C1 | 88.95
36 | O=C(CCN1CCCCO1)NCCSc1cnn[nH]1 | -10.06
37 | Cc1ccccc1OCCSc1nnc(CC2CCS(=O)(=O)C2)n1C (stereo not given) | 3.275
38 | COc1ccc2c(c1)CCCN2C(=O)CN1CCOC(C)C1 (stereo not given) | -7.941
39 | Cn1cc(CN2CCCN(C(=O)c3ccc4c(c3)COC4)CC2)cn1 | -5.776
40 | CC(=O)c1ccc(NC(=O)c2ccc3c(c2)C2(CCCCC2)CN3)cc1.O=C(O)C(F)(F)F | 13.81
41 | COc1ccc(-c2c[nH]c(C3CC(=O)N(CC(C)C)C3)n2)cc1 (stereo not given) | -5.236
42 | Cc1nccn1C1CCCN(C(=O)c2cccc(Cn3ccnc3)c2)C1 (stereo not given) | 99.35
43 | Cc1cnccc1-c1cnn(CCNC(=O)c2ccccn2)c1C1CC1.Cl | 221.9
44 | Cn1cccc1C(=O)NCc1cn2c(n1)CN(S(=O)(=O)C1CC1)CC2 | -2.289
45 | COCc1ncc(CN2C[C@@H](C(=O)O)[C@H](C(C)C)C2)cn1 | 0.5192
46 | Cc1nc(C)n(C2CCCN(C(=O)COc3cccc(C#N)c3)C2)n1 (stereo not given) | 83.98
47 | CS(=O)(=O)Cc1ccccc1NCc1cc(Cl)ccc1Cl | 3.453
48 | N#Cc1ccccc1C(=O)N1C[C@H]2CC[C@@H]1CN(Cc1ccccc1)C2 | 1.705
49 | O=C(C1CC(F)(F)C1)N1CC[C@H]2OCC[C@@]2(COCC2CC2)C1 | -8.729
50 | CC(C)Cn1ccnc1CNC(=O)NC(C)c1nccs1 (stereo not given) | -12.96

Row | Compound | Percent Effect [%]
51 | Cn1ccnc1CN1CCCCC1Cn1cccn1 (stereo not given) | 5.027
52 | Cc1oc(C(=O)O)cc1S(=O)(=O)Nc1cc(Br)ccc1Cl | 106.9
53 | COC(=O)NCC(=O)N(C)CC1Cc2ccccc2CN1C (stereo not given) | -16.07
54 | Cc1cnn(CC2CCCN2C(=O)c2ccc3nnc(C)n3c2)c1 (stereo not given) | -11.91
55 | CC(c1ccccc1Cl)N(C(=O)CSCC(N)=O)C1CC1 (stereo not given) | -12.69
56 | O=C(N[C@@H]1CCC[C@@H](n2ccnc2)[C@@H]1O)c1ccc2c(c1)CCCC2 | 113.7
57 | Cn1nc(C2CCN(C(=O)c3cccs3)CC2)c2cccnc21 | 107.6
58 | Cc1nc2c(c(NCc3ccccc3)n1)CCN(C(=O)C1CCC1)CC2 | -5.333
59 | c1ncn(Cc2ccc(CNCc3ccc4c(c3)OCCO4)cc2)n1 | 118.2
60 | CCc1nc(CNCC2CCCN2c2cccnn2)no1 (stereo not given) | 94.84
61 | CCOCCNS(=O)(=O)c1cc(C)c2nc(O)cc(C)c2c1 | 93.93
62 | COc1ccc(C(NC(=O)c2cccc[n+]2[O-])C2CC2)cc1 (stereo not given) | 3.052
63 | O=C(NCCN1CCC(c2cccs2)CC1)c1ccc(F)cc1Cl | 122.6
64 | COc1cc(S(=O)(=O)Nc2cn[nH]c2)ccc1Br | 20.8
65 | O=C1CCC2(CCN(Cc3ccc(F)cc3Cl)CC2)CN1CCO | -18.28
66 | CC(C)CC(NC(=O)c1cccc(F)c1F)C(=O)Nc1cc[nH]n1 (stereo not given) | -2.094
67 | COc1ccccc1N1CCN(C(=O)CCn2ccc(C)n2)CC1(C)C | -8.619
68 | COCCNC(=O)c1nc(-c2cn(C)cn2)n2ccccc12 | 37.4
69 | CNc1cc2c(nn1)CCN(C(=O)c1ccccc1-n1cccn1)C2 | 88.38
70 | CC(C)N1CCC(c2n[nH]cc2S(C)(=O)=O)CC1 | 115.7
71 | COCCNC(=O)Nc1ccc(CN2CCOC2=O)cc1 | -11.28
72 | O=C(NCC1CCS(=O)(=O)C1)c1ccco1 (stereo not given) | 88.86
73 | CC(C)(C(=O)NCC(N)=O)c1ccccc1F | -10.57
74 | CC(C)NC(=O)c1cc2c([nH]c1=O)CC(c1cccs1)CC2=O (stereo not given) | -15.67
75 | Cc1noc(C)c1CN1CCN(CCN(C)C)c2ncccc2C1.O=C(O)C(F)(F)F.O=C(O)C(F)(F)F.O=C(O)C(F)(F)F | 0.7067

Row | Compound | Percent Effect [%]
76 | CN(C)c1cc(CNc2cncc(-n3cccn3)n2)ccn1 | 94.25
77 | O=C(CC1CCCC1)N1CCCC1c1ccc(CN2CCOCC2)cn1 (stereo not given) | 123.2
78 | Cc1nnc(CN2CCCC(c3cc(C(N)=O)[nH]n3)C2)o1 (stereo not given) | -6.189
79 | CNc1snc(C)c1C(=O)N1CCCC(n2ccnc2C(C)C)C1 (stereo not given) | 1.946
80 | CCN1CCC(Cn2ccc3c(OC)c(OC)ccc3c2=O)C1 (stereo not given) | -8.791
81 | CC(C)c1nc2c(n1C)CCN(Cc1nc(-c3ccsc3)no1)C2 | 5.269
82 | Cn1cc(Br)cc(NC(=O)Cc2cccs2)c1=O | -8.828
83 | Cn1cc(N2C(=O)CC[C@@H]3[C@H]2CCN3CC2CCOCC2)cn1.O=C(O)C(F)(F)F | 100.5
84 | COc1cccc(S(=O)(=O)N2CCC(O)(CN(C)C)C2)c1 (stereo not given) | -4.6
85 | COc1ccc([C@@H]2CN(c3cnccn3)C[C@H]2N(C)C)cc1 | 6.916
86 | CC(=O)N1CCC(c2nccnc2CNC(=O)c2cc[nH]n2)CC1 | 109.1
87 | CN(CCC(F)(F)F)c1nc2ccccc2c(=O)[nH]1 | -5.931
88 | CCC[C@H]1CN(C(=O)c2cc(-c3cccs3)n(C)n2)C[C@@H]1N | 106.1
89 | CCc1ccc(CN2CCN(c3ccc(C(N)=O)cn3)CC2)nc1 | 17.95
90 | Cc1ccc(NCc2ccco2)cc1N1CCOC1=O | -6.269
91 | CC(C)(C)C(=O)NCCC(=O)NS(=O)(=O)c1cccnc1 | 1.555
92 | CCN(CC)c1ccc(CNC(=O)c2cccc(C)n2)cn1 | 13.97
93 | Cc1cnc2c(S(=O)(=O)NC(=O)C(C)OCC3CC3)cccc2c1 (stereo not given) | -0.9774
94 | CN(C)C(=O)[C@H]1C[C@H]2OCC[C@H]2N(CCOc2ccc(Cl)cc2)C1.O=C(O)C(F)(F)F | -1.97
95 | O=C(NCc1cc[nH]n1)N1CCCC(N2CCCC2)C1 (stereo not given) | 111.7
96 | CCc1nc(CCNC(=O)NC2CC(=O)N(C(C)(C)C)C2)cs1 (stereo not given) | 17.05
97 | CCN(CC)S(=O)(=O)CCNC(=O)N(C)C(C)c1ccccn1 (stereo not given) | -1.522
98 | COc1ccc(NC(=O)Cc2c(C)nc3c(c2C)c(=O)[nH]n3C)cn1 | 22.04
99 | CCSCC(C)NCc1ccccc1-n1ccnc1 (stereo not given) | 26.03
100 | O=C(NCCCN1CCOCC1)Nc1cnc2cc(Cl)ccc2c1O | -16.9
